From PubChem
Mtb RmlCD inh: inhibitors of Mycobacterium tuberculosis RmlC and RmlD coupled enzymes; RmlC+RmlD coupled enzyme assay, percent inhibition; primary screen in compound mixtures; AID 1533; inhibition, % at 3.6 µM; 160,000 tested, 0.03% active; in the data active means inhibition mostly above about 34%, no sharp cut-off
Target sequence (P9WH09 whole entry, looked up): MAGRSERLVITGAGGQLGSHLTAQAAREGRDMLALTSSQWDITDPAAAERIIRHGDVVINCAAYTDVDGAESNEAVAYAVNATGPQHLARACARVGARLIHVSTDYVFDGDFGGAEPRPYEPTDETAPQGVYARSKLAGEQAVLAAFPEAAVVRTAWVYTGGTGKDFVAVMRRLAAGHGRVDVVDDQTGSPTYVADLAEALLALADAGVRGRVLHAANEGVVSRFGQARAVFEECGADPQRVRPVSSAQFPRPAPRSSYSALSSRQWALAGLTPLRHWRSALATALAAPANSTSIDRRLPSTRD
Target sequence (P9WH11 whole entry, looked up): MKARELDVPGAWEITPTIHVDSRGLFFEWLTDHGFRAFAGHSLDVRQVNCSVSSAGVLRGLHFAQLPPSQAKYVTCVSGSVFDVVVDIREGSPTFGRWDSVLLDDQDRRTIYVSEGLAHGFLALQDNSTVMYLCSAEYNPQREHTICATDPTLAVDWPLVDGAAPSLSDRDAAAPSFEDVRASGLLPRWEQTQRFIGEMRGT
YopH inh: inhibitors of Yersinia enterocolitica YopH tyrosine phosphatase | fluorescence Ex485/Em525 | inhibition, % (concentration not given with the values) | 140,000 tested, 0.16% active; in the data active means inhibition above about 50%
Starred values were filed as active, the others as inactive. Shown is part of a subset that was picked to be rich in hits.

Results for Oc1ccc(C=Nc2cccc3ncccc23)c(O)c1 ?
Mtb RmlCD inh: 5.6; YopH inh: -42.7

What do the screens show for `Nc1nc(C(F)(F)F)cc(=O)n1N`?
Mtb RmlCD inh: -9.0

How did O=C(NC1(O)C(=O)c2ccccc2C1=O)c1c(Cl)cccc1Cl do in these assays?
Mtb RmlCD inh: -3.0

What do the screens show for `Cc1nc(N)sc1C(=O)NN`?
Mtb RmlCD inh: 9.0

How did O=C(/C(=C(\[O-])c1ccccc1)[n+]1ccc2ccccc2c1)c1ccc(Cl)cc1 do in these assays?
Mtb RmlCD inh: -11.9; YopH inh: 9.7

Results for CC(C)OCCCNC(=O)C(NS(=O)(=O)c1ccc2c(c1)c(=O)n(C)c(=O)n2C)c1ccccc1 (stereo unspecified) ?
Mtb RmlCD inh: 6.1

How did COc1cccc(-c2nc(CS(=O)(=O)CC(=O)N3CCN(C)CC3)c(C)o2)c1 do in these assays?
Mtb RmlCD inh: -10.6; YopH inh: -8.8

Results for Cc1ccc(CSCCNC(=O)CN2C(=O)c3ccccc3S2(=O)=O)cc1 ?
YopH inh: 56.1*

How did CCOC(=O)c1nn(-c2ccccc2)c(C#N)c1NC(=O)c1nn(CC)cc1Br do in these assays?
YopH inh: -25.5

How did Cn1nc(-c2ccc(N3CCN(CCO)CC3)c([N+](=O)[O-])c2)c2ccccc2c1=O do in these assays?
Mtb RmlCD inh: -4.8

What do the screens show for `NC(=O)c1cc[n+](CC2=C(C(=O)O)N3C(=O)[C@@H](NC(=O)C(c4ccccc4)S(=O)(=O)[O-])[C@H]3SC2)cc1` (stereo partly specified)?
YopH inh: -46.4

What do the screens show for `COCCCNC(=O)CCCOc1ccccc1`?
YopH inh: -15.8

Results for O=C1C2=C(c3ccccc31)[N+](=O)C1CCCCC1N2[O-] (stereo unspecified) ?
Mtb RmlCD inh: -5.1; YopH inh: 14.5

What do the screens show for `COc1ccc(OCCC(=O)OCC(=O)NCc2ccc(F)cc2)cc1`?
Mtb RmlCD inh: 3.7

How did CN1c2ccccc2N(C)C1(C)c1ccccc1 do in these assays?
Mtb RmlCD inh: 8.9; YopH inh: 85.2*

Results for COc1ccc(N=CC2=C(Nc3ccc(OC)cc3)c3c(C)nn(-c4ccccn4)c3CC2)cc1 ?
YopH inh: 50.9*

Results for Cn1cnnc1SCC(=O)Nc1ccc(Cl)c(S(=O)(=O)N2CCOCC2)c1 ?
Mtb RmlCD inh: 14.0

How did O=C(Nc1nc2ccccc2s1)c1cc(-c2ccco2)nc2ccccc12 do in these assays?
Mtb RmlCD inh: 37.1*; YopH inh: 22.6

Results for Cc1cc(C)c(NC(=O)COc2ccccc2C(=O)Nc2ccc3c(c2)oc2ccccc23)c(C)c1 ?
Mtb RmlCD inh: 98.7*; YopH inh: -12.8

What do the screens show for `COc1cc(NCCCCCCCN)c2ncccc2c1`?
YopH inh: 52.5*

Results for CN(C)S(=O)(=O)c1ccc(S(=O)(=O)Nc2ccc3c(c2)oc2ccccc23)cc1 ?
Mtb RmlCD inh: -1.1; YopH inh: 6.3

How did CSc1nsc(/C=C/Nc2ccc(F)cc2)c1C#N do in these assays?
Mtb RmlCD inh: 5.2

Results for CC(C)CCN1CCN(Cc2ccon2)CC1CCO (stereo unspecified) ?
Mtb RmlCD inh: 0.2

What do the screens show for `O=C(Nc1nonc1NC(=O)c1cccs1)c1cccs1`?
Mtb RmlCD inh: -6.2

What do the screens show for `O=C(COC(=O)c1ccc([N+](=O)[O-])s1)Nc1ccccc1`?
Mtb RmlCD inh: 2.0; YopH inh: 50.5*

What do the screens show for `COc1ccc(CCNC(=O)CN2C(=O)c3ccccc3S2(=O)=O)cc1OC`?
Mtb RmlCD inh: 2.1; YopH inh: -1.6

Results for COC(=O)c1cccc(NC(=O)CC2C(=O)NCCN2C(=O)c2ccc(F)cc2F)c1 (stereo unspecified) ?
Mtb RmlCD inh: -5.6

Results for Cc1ccc(C(C[N+](=O)[O-])c2c(C)[nH]n(-c3ccccc3)c2=O)cc1 (stereo unspecified) ?
Mtb RmlCD inh: 5.2; YopH inh: 82.8*

How did C/C(=N\NC(=O)C1(C)NC(C)(C)Cc2ccccc21)c1ccccc1 (stereo unspecified) do in these assays?
Mtb RmlCD inh: 10.2

Results for CCCOc1ccc(-c2nc(-c3ccc(N)cc3)cs2)cc1 ?
Mtb RmlCD inh: 3.4

What do the screens show for `O=C(c1ccccc1)c1ccncc1`?
YopH inh: -30.4

How did Cc1ccc2c(c1)c1ncnc(N3CCOCC3)c1n2C do in these assays?
Mtb RmlCD inh: 96.5*; YopH inh: -35.4

Results for c1csc(-c2csc3ncnc(NCCCN4CCOCC4)c23)c1 ?
YopH inh: 10.8

How did CC(=O)N1C(=O)/C(=C2\SC(=S)N(c3c(C)n(C)n(-c4ccccc4)c3=O)C2=O)c2ccccc21 do in these assays?
Mtb RmlCD inh: inconclusive; YopH inh: 99.2*

What do the screens show for `Cc1cc(C)cc(N(C(=O)c2sc(C)nc2C)C(C(=O)NC(C)(C)C)c2ccncc2)c1` (stereo unspecified)?
Mtb RmlCD inh: -5.3

What do the screens show for `CCCc1nnc(NC(=O)c2ccc(N3C(=O)C4C5C=CC(C5)C4C3=O)cc2)s1` (stereo unspecified)?
YopH inh: -21.2

What do the screens show for `Cc1ccc(N2C(=O)[C@@H]3[C@H](C2=O)C2c4ccccc4C=CN2[C@@H]3C(=O)c2ccco2)c(C)c1` (stereo partly specified)?
YopH inh: 94.7*

How did CCOC(=O)c1oc2ccc(Br)cc2c1CSc1nnc(C)s1 do in these assays?
Mtb RmlCD inh: -1.6; YopH inh: 88.4*

Results for O=C(CN1C(=O)C2CC=CCC2C1=O)Nc1nnc(SCc2c(Cl)cccc2Cl)s1 (stereo unspecified) ?
YopH inh: -0.8

How did O=C(Nc1c(C(=O)O)[nH]c2ccc(F)cc12)c1cccc(C(F)(F)F)c1 do in these assays?
Mtb RmlCD inh: -12.6

How did O=C(NCCC1CC1(Cl)Cl)Nc1ccccc1 (stereo unspecified) do in these assays?
Mtb RmlCD inh: -11.6

How did CC(NC(=O)C(=O)N/N=C\c1ccc([N+](=O)[O-])cc1)c1ccccc1 (stereo unspecified) do in these assays?
Mtb RmlCD inh: 3.4

What do the screens show for `[O-]/[N+](=C\c1ccc(F)cc1)c1ccccc1`?
YopH inh: 59.1*

How did COc1ccc2cc3cc(C(=O)NCCCN4CCOCC4)oc3nc2c1 do in these assays?
Mtb RmlCD inh: 51.0*; YopH inh: -33.4

What do the screens show for `CCCCn1c(NC(=O)c2ccccc2)c(C#N)c2nc3ccccc3nc21`?
YopH inh: 59.7*

How did COCCn1c(=N)c(C(=O)NCCc2ccccc2)cc2c(=O)n3cccc(C)c3nc21 do in these assays?
YopH inh: 2.0

What do the screens show for `Cc1cccn2c(=O)c3cc(C(=O)NCC4CCCO4)c(=N)n(CCN4CCOCC4)c3nc12` (stereo unspecified)?
YopH inh: -19.6

Results for O=C(c1ccco1)[C@@H]1[C@@H]2C(=O)N(c3ccccc3)C(=O)[C@@H]2C2c3ccccc3C=CN21 (stereo partly specified) ?
YopH inh: 82.0*

Results for FC(F)Oc1ccc(NC(=S)NCc2ccccc2)cc1 ?
Mtb RmlCD inh: 2.9; YopH inh: -21.2

What do the screens show for `CC(=O)OCCCNc1cc(SCc2ccco2)c2nonc2c1[N+](=O)[O-]`?
Mtb RmlCD inh: 1.8; YopH inh: 69.4*

What do the screens show for `COc1ccc(-c2cc(C(=O)NCCc3ccc(S(N)(=O)=O)cc3)c3ccccc3n2)cc1`?
Mtb RmlCD inh: -10.0

What do the screens show for `Cc1ccc(C(=O)NCCc2ccccn2)cc1S(=O)(=O)N1CCOCC1`?
Mtb RmlCD inh: -8.6

How did Cc1csc(N2CCc3ccccc32)n1 do in these assays?
Mtb RmlCD inh: -8.8; YopH inh: 53.8*
